According to PubChem BioAssay AID1159580 (chemical genetic matrix, 2015):
The whole screen tested about 5,500 compounds, of which about 2,000 (36%) were called active. Not shown: some 18% with an inconclusive outcome. Rule as the data show it: active = normalized growth mostly below about 0.91 (no sharp cut-off); inconclusive = no clear call, values can overlap the other calls; inactive = mostly above about 0.92. The list shows a part of the results.

Test: chemical genetic growth profiling, strain panel (AID 1159580);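 also: tested at 20 µM; growth read once vehicle control cultures reached saturation at 30 °C; 1 = growth at the plate median or of vehicle wells; lower values mean less growth of the strain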
Conditions: growth OD

Measured: normalized growth

COc1cnc(NS(=O)(=O)c2ccc(N)cc2)nc1
inactive: S. cerevisiae deletion strains, locus YJR075W, strain HOC1, active compounds read low 0.978 | S. cerevisiae deletion strains, locus YKL009W, strain mrt4, active compounds read low 0.994 | S. cerevisiae deletion strains, locus YKL068W, active compounds read low 0.983 | S. cerevisiae deletion strains, locus YKL085W, strain MDH1 (second series), active compounds read low 0.971 | S. cerevisiae deletion strains, locus YKL085W, strain MDH1, active compounds read low 0.971 | S. cerevisiae deletion strains, locus YKL160W, strain elf1, active compounds read low 0.999 | S. cerevisiae deletion strains, locus YKL190W, strain CNB1, active compounds read low 0.979 | S. cerevisiae deletion strains, locus YKR001C, strain vps1, active compounds read low 0.964 | S. cerevisiae deletion strains, locus YKR026C, strain gcn3, active compounds read low 1 | S. cerevisiae deletion strains, locus YKR091W, strain srl3, active compounds read low 0.998 | S. cerevisiae deletion strains, locus YLL001W, strain dnm1, active compounds read low 0.966 | S. cerevisiae deletion strains, locus YLL026W, active compounds read low 1 | S. cerevisiae deletion strains, locus YLL041C, strain sdh2, active compounds read low 0.997 | S. cerevisiae deletion strains, locus YLR027C, strain aat2, active compounds read low 1.01 | S. cerevisiae deletion strains, locus YLR039C, strain RIC1, active compounds read low 0.969 | S. cerevisiae deletion strains, locus YLR058C, strain SHM2, active compounds read low 0.976 | S. cerevisiae deletion strains, locus YLR102C, strain apc9, active compounds read low 0.973 | S. cerevisiae deletion strains, locus YLR113W, strain HOG1, active compounds read low 0.989 | S. cerevisiae deletion strains, locus YLR221C, strain rsa3, active compounds read low 0.988 | S. cerevisiae deletion strains, locus YLR258W, strain gsy2, active compounds read low 0.99 | S. cerevisiae deletion strains, locus YLR262C, strain YPT6 (second series), active compounds read low 1.02 | S. cerevisiae deletion strains, locus YLR262C, strain YPT6, active compounds read low 0.96 | S. cerevisiae deletion strains, locus YLR268W, strain sec22, active compounds read low 0.888 | S. cerevisiae deletion strains, locus YLR320W, strain mms22, active compounds read low 0.965 | S. cerevisiae deletion strains, locus YLR330W, strain CHS5, active compounds read low 0.994 | S. cerevisiae deletion strains, locus YLR342W, strain FKS1 (second series), active compounds read low 1.03 | S. cerevisiae deletion strains, locus YLR342W, strain FKS1, active compounds read low 1.01 | S. cerevisiae deletion strains, locus YLR357W, strain rsc2, active compounds read low 0.945 | S. cerevisiae deletion strains, locus YLR370C, strain arc18, active compounds read low 1 | S. cerevisiae deletion strains, locus YLR371W, strain rom2, active compounds read low 0.97 | S. cerevisiae deletion strains, locus YLR384C, strain iki3, active compounds read low 1 | S. cerevisiae deletion strains, locus YLR418C, strain cdc73, active compounds read low 0.99 | S. cerevisiae deletion strains, locus YML016C, strain PPZ1, active compounds read low 0.993 | S. cerevisiae deletion strains, locus YML032C, strain rad52, active compounds read low 0.97 | S. cerevisiae deletion strains, locus YML120C, strain ndi1, active compounds read low 1.02 | S. cerevisiae deletion strains, locus YML124C, strain tub3, active compounds read low 0.979 | S. cerevisiae deletion strains, locus YMR058W, strain fet3, active compounds read low 1 | S. cerevisiae deletion strains, locus YMR078C, strain ctf18, active compounds read low 0.976 | S. cerevisiae deletion strains, locus YMR125W, strain sto1, active compounds read low 0.991 | S. cerevisiae deletion strains, locus YMR129W, active compounds read low 0.985 | S. cerevisiae deletion strains, locus YMR205C, strain PFK2, active compounds read low 0.998 | S. cerevisiae deletion strains, locus YMR223W, strain ubp8, active compounds read low 0.979 | S. cerevisiae deletion strains, locus YMR231W, strain pep5, active compounds read low 0.998 | S. cerevisiae deletion strains, locus YMR307W, strain GAS1, active compounds read low 1.03 | S. cerevisiae deletion strains, locus YNL067W, strain RPL9B, active compounds read low 0.982 | S. cerevisiae deletion strains, locus YNL071W, strain lat1, active compounds read low 1.01 | S. cerevisiae deletion strains, locus YNL183C, strain NPR1, active compounds read low 0.933 | S. cerevisiae deletion strains, locus YNL209W, strain ssb2, active compounds read low 0.997 | S. cerevisiae deletion strains, locus YNL233W, strain BNI4, active compounds read low 1 | S. cerevisiae deletion strains, locus YNL248C, strain rpa49, active compounds read low 0.982 | S. cerevisiae deletion strains, locus YNL250W, strain rad50, active compounds read low 0.982 | S. cerevisiae deletion strains, locus YNL271C, strain bni1, active compounds read low 0.979 | S. cerevisiae deletion strains, locus YNL298W, strain CLA4, active compounds read low 0.965 | S. cerevisiae deletion strains, locus YNL307C, strain MCK1, active compounds read low 0.981 | S. cerevisiae deletion strains, locus YNL322C, strain KRE1 (second series), active compounds read low 0.986 | S. cerevisiae deletion strains, locus YNR049C, strain mso1, active compounds read low 1 | S. cerevisiae deletion strains, locus YNR052C, strain pop2, active compounds read low 0.977 | S. cerevisiae deletion strains, locus YOL006C, strain TOP1, active compounds read low 0.945 | S. cerevisiae deletion strains, locus YOL012C, strain htz1 0.813 | S. cerevisiae deletion strains, locus YOL147C, strain pex11, active compounds read low 0.985 | S. cerevisiae deletion strains, locus YOR001W, strain rrp6, active compounds read low 0.99 | S. cerevisiae deletion strains, locus YOR061W, strain CKA2, active compounds read low 0.962 | S. cerevisiae deletion strains, locus YOR069W, strain VPS5, active compounds read low 0.993 | S. cerevisiae deletion strains, locus YOR070C, strain gyp1, active compounds read low 1.01 | S. cerevisiae deletion strains, locus YOR080W, strain dia2, active compounds read low 0.98 | S. cerevisiae deletion strains, locus YOR083W, strain WHI5, active compounds read low 0.943 | S. cerevisiae deletion strains, locus YOR106W, strain vam3, active compounds read low 0.986 | S. cerevisiae deletion strains, locus YOR136W, strain idh2, active compounds read low 0.987 | S. cerevisiae deletion strains, locus YOR144C, strain elg1, active compounds read low 0.976 | S. cerevisiae deletion strains, locus YOR184W, strain ser1, active compounds read low 0.985 | S. cerevisiae deletion strains, locus YOR231W, strain MKK1, active compounds read low 0.99 | S. cerevisiae deletion strains, locus YOR265W, strain rbl2, active compounds read low 1.02 | S. cerevisiae deletion strains, locus YOR270C, strain vph1, active compounds read low 1.04 | S. cerevisiae deletion strains, locus YOR290C, strain snf2, active compounds read low 0.984 | S. cerevisiae deletion strains, locus YOR316C, strain cot1, active compounds read low 0.958 | S. cerevisiae deletion strains, locus YPL051W, strain arl3, active compounds read low 0.999 | S. cerevisiae deletion strains, locus YPL055C, strain LGE1, active compounds read low 0.949 | S. cerevisiae deletion strains, locus YPL078C, strain atp4, active compounds read low 0.991 | S. cerevisiae deletion strains, locus YPL106C, strain sse1, active compounds read low 0.952 | S. cerevisiae deletion strains, locus YPL240C, strain hsp82, active compounds read low 1 | S. cerevisiae deletion strains, locus YPL256C, strain CLN2, active compounds read low 0.99 | S. cerevisiae deletion strains, locus YPR119W, strain clb2, active compounds read low 0.985 | S. cerevisiae deletion strains, locus YPR141C, strain kar3, active compounds read low 0.96 | S. cerevisiae deletion strains, locus YPR163C, strain tif3, active compounds read low 0.991 | S. cerevisiae deletion strains, locus YPR167C, strain met16, active compounds read low 0.983 | S. cerevisiae deletion strains, strain wtn01, active compounds read low 0.989 | S. cerevisiae strains, strain wild type, active compounds read low 0.983
